Assay results: PubChem BioAssay AID686960 (The Scripps Research Institute Molecular Screening Center, 2013)
The other results are listed elsewhere or left out. A number with no mark means an inactive call. Activity calls are given as the source filed them. Rule as the data show it: active = IC50 below about 10 µM; inactive = the rest.

assay: dye displacement from CAG DNA duplex – biochemical, fluorescence, TO-PRO-1 dye, counter-screen for rCAG RNA repeat binder project, dose response (AID 686960); conditions: DNA CAG/GTC duplex TO-PRO-1 dye displacement fluorescence

SMILES | IC50
COc1ccc(Cc2nnc(SCC(=O)Nc3ccc(C)c(Cl)c3)[nH]c2=O)cc1 | 24.2 µM
CC(C)(C)C1C/C(=C/c2ccco2)C(=O)/C(=C/c2ccco2)C1 (stereo unspecified) | > 29.9 µM
CC1(C(=O)NS(=O)(=O)c2ccc3ccccc3c2)CCN1C(=O)C1(c2ccc(Cl)cc2)CCC1 (stereo unspecified) | 21.2 µM
O=C(Cc1ccccc1)Nc1ccc(C(=O)Nc2ccccc2C(=O)O)cc1 | > 29.9 µM
Cc1ccc(C(C)C)c(OCCSc2nc3ccccc3n2CC(=O)O)c1 | > 29.9 µM
COc1ccc(C(=O)Nc2cccc(/C=C(/CCC(=O)O)c3nc4ccccc4s3)c2)cc1 | 14.2 µM
O=C(O)c1ccc(NN=CC2=C(N3CCOCC3)/C(=C/c3ccccc3)CC2)cc1 | 11 µM
CC(C)c1ccc(CC(=O)N2CCC2(C)C(=O)NS(=O)(=O)c2ccc(C(C)(C)C)cc2)cc1 (stereo unspecified) | > 29.9 µM
Cc1noc(NS(=O)(=O)c2ccc(NC(=O)c3oc4ccc(F)cc4c3C)cc2)c1C | 16.5 µM
Cc1ccc(S(=O)(=O)N2[C@@H](c3ccc(Br)cc3)C(C(=O)O)=C[C@H]2CC2CCCC2)cc1 | 11.6 µM
CO/N=C(\C(=O)N[C@@H]1C(=O)N2C(C(=O)O)=C(COC(C)=O)CS[C@H]12)c1csc(N)n1 (stereo in doubt) | 9.89 µM (active)
